In ChEMBL document CHEMBL3988442, “University of Dundee, Small-Polar-MMV Screening Library” (2021):
For some of these results: Potency and affinity values are given separately.

How the values were obtained:
Design in all cases: scale not given: direction of the effect not stated beside the values
[1] = target: Protein translocase subunit SecA (Escherichia coli (strain K12)) (UniProt P10408); assay: Assay to Identify E. coli SecA ATPase Inhibitors; assay type: functional; settings: 30 µM
[2] = target: T1, Ubiquitin-activating enzyme e1, putative (Leishmania donovani (strain BPK282A1)) (UniProt E9BSI1); assay: Leishmania donovani Ubiquitin Activating Enzyme (LdE1); assay type: functional; settings: 30 µM
T1 sequence (whole entry): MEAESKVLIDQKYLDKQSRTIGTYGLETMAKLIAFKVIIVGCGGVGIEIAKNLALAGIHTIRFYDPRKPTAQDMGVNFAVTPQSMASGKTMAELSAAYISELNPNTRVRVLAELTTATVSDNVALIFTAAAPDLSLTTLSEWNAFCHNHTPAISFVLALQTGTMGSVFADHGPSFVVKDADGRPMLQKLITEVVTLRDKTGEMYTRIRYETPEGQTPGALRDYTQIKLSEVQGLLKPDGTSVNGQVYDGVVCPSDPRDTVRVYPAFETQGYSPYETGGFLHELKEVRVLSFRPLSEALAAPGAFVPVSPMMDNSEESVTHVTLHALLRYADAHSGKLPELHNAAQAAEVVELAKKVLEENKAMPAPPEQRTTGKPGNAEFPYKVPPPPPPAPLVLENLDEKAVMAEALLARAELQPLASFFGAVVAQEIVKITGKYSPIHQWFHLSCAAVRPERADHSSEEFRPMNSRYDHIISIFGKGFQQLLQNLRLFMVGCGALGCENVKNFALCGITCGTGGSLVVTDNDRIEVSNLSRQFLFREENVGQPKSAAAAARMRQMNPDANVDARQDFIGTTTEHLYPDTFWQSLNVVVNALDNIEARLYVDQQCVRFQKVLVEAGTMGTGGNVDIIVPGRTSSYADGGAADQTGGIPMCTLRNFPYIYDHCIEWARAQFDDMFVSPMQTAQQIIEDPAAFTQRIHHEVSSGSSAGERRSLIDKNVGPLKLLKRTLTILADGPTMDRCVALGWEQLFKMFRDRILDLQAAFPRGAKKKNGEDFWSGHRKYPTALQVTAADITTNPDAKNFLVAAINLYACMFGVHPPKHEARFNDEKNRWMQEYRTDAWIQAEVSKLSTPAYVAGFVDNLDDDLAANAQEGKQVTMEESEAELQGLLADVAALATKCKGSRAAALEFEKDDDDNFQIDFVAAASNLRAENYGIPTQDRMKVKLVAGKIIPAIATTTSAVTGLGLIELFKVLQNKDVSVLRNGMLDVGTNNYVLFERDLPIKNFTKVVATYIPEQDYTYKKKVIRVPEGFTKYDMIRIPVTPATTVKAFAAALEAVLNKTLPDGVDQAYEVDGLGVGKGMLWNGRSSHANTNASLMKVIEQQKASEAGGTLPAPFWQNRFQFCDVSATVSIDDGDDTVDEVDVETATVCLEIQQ

[3] = target: AMP-activated protein kinase, AMPK (Homo sapiens) (UniProt P54646+O43741+P54619+Q9UGJ0+Q9Y478+Q13131+Q9UGI9); assay: AMP-dependent Kinase enzyme assay. An in vitro enzyme assay that detects ADP turnover that is directly proportional to AMPK activity. This uses naive AMPK that is activated during the assay with MK-8722; assay type: functional; settings: 30 µM
[4] = target: Sialic acid-binding Ig-like lectin 9 (Homo sapiens) (UniProt Q9Y336); assay: Hs-Siglec9 ALPHAscreen SOP 20170721; settings: 10 µM
Trypanosoma cruzi = assay: Trypanosoma cruzi phosphomannomutase and mannose-1-phosphate guanylyltransferase assay; assay type: functional; settings: 10 µM
[5] = target: T2, Arginase-2, mitochondrial (Homo sapiens) (UniProt P78540); assay: in vitro enzyme assay to detect the production of urea directly proportional to the activity of Arginase II; assay type: functional; settings: 33.3 µM; further: in the data most compounds retested in dose-response had high values
T2 sequence (whole entry): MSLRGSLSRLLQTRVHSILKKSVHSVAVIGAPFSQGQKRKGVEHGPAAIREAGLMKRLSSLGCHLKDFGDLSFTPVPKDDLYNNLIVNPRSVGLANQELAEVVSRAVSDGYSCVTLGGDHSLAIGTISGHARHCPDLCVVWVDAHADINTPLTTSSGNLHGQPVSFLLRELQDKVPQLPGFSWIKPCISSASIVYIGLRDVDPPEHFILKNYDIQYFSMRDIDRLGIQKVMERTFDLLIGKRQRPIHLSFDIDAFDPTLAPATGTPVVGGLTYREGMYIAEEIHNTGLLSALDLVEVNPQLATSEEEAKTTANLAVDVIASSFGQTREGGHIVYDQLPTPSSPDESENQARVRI

[6] = target: T3, Proteasome subunit beta (Trypanosoma cruzi) (UniProt O96673); assay: Trypanosoma cruzi proteasome chymotrypsin-like activity (TcProtChymo) assay.; further: in the data most compounds retested in dose-response had high values; assay type: functional; settings: 9.37 µM
T3 sequence (whole entry): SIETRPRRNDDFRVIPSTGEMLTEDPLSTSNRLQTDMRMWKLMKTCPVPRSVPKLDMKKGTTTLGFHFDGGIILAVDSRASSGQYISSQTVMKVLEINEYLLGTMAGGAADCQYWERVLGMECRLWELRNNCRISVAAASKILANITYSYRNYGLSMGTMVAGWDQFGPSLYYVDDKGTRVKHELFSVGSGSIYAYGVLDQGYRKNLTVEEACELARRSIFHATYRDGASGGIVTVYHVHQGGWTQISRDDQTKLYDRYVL

Homo sapiens = species: Homo sapiens; assay: To identify inhibition of the IFN signalling (Jak-Stat) pathway via expression of an eGFP reporter gene under the control of an IFN-stimulated response element (ISRE) containing MxA promoter.; assay type: functional; settings: 30 µM
[7] = target: T4, Tyrosyl-tRNA synthetase, putative (Trypanosoma cruzi (strain CL Brener)) (UniProt Q4DSP6); assay: Trypanosoma cruzi tyrosyl tRNA synthetase (TcYRS) _High Tyrosine SOP; assay type: functional; settings: 30 µM; further: in the data most compounds retested in dose-response had high values
T4 sequence (whole entry): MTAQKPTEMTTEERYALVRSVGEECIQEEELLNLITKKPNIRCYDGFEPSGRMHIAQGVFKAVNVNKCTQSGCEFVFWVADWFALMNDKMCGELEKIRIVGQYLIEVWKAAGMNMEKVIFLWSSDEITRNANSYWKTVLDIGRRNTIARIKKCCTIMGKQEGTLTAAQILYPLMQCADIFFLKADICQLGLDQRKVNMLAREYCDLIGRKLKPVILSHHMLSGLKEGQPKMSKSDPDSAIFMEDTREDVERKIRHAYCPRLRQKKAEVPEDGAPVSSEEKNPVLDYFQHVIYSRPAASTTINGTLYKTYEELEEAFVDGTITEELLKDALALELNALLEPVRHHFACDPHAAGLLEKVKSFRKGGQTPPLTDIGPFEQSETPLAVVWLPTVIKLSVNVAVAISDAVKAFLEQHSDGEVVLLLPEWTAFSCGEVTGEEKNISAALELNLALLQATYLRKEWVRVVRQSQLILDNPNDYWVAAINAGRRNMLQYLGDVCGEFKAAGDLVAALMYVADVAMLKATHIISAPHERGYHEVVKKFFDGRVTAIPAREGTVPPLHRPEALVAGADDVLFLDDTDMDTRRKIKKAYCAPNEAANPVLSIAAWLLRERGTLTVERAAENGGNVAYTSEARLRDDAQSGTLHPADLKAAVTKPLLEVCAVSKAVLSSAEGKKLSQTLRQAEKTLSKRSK

[8] = target: T4, Tyrosyl-tRNA synthetase, putative (Trypanosoma cruzi (strain CL Brener)); assay: Trypanosoma cruzi tyrosyl tRNA synthetase (TcYRS) SOP; assay type: functional; settings: 30 µM
[9] = target: Chromo domain-containing protein 1 (Saccharomyces cerevisiae (strain ATCC 204508 / S288c) (Baker's yeast)) (UniProt P32657); assay: ScCHD-1 Enzyme Inhibition Assay; assay type: functional; settings: 30 µM; further: in the data most compounds retested in dose-response had high values
Chain of Chromo domain-containing protein 1 (Saccharomyces cerevisiae (strain ATCC 204508 / S288c) (Baker's yeast)) (P32657 whole entry, the tested form may be a part): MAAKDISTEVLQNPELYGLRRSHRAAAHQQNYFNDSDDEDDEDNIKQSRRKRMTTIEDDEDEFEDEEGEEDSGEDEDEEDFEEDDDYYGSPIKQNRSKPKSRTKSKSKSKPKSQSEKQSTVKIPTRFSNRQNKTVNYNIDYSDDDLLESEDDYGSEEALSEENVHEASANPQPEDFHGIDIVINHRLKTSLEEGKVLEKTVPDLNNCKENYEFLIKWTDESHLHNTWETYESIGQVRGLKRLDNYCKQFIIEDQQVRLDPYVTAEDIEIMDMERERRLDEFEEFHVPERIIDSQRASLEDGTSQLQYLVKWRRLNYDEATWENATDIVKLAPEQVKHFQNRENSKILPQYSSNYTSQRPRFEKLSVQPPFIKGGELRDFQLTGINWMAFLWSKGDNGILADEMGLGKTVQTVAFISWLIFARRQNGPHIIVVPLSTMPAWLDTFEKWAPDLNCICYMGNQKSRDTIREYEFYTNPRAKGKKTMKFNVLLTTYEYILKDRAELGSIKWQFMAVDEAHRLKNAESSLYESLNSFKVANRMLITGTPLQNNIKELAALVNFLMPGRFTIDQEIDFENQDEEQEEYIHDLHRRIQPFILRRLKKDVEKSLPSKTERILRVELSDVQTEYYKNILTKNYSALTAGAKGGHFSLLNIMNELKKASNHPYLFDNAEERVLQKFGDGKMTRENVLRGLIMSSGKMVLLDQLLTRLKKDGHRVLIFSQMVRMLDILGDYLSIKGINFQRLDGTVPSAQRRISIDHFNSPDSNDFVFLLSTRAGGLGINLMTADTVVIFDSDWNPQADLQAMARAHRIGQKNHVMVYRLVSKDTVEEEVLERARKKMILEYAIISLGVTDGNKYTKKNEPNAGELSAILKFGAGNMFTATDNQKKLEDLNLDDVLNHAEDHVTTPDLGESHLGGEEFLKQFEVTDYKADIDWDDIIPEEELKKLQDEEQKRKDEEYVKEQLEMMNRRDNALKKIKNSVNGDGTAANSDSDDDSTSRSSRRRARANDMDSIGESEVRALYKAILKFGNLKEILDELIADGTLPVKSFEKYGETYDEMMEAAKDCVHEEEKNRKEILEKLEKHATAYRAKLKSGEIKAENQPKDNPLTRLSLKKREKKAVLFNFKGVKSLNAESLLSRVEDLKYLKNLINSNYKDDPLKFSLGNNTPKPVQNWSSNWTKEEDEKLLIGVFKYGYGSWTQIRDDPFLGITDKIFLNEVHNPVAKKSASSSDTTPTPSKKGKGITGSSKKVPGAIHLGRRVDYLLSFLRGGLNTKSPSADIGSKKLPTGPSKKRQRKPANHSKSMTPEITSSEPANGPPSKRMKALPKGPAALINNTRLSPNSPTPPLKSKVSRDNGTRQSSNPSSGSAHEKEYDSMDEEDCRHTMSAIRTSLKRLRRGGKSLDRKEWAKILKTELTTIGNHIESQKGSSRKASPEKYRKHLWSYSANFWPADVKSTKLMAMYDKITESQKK

Chain of Sialic acid-binding Ig-like lectin 9 (Homo sapiens) (Q9Y336 whole entry): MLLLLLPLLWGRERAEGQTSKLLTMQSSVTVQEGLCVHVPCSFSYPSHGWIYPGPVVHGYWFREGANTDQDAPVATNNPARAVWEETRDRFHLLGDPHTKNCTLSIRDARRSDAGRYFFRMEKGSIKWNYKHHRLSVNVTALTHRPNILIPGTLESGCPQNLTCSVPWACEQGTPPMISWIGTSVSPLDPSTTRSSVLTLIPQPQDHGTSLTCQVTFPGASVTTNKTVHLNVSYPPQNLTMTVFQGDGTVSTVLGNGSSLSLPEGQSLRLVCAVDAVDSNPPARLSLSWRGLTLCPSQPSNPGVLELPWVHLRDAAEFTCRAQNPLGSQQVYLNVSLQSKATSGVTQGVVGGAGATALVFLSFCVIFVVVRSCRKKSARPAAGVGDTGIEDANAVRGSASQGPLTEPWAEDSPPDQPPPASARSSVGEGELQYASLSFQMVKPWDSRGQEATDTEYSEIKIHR
Chain of Protein translocase subunit SecA (Escherichia coli (strain K12)) (P10408 whole entry): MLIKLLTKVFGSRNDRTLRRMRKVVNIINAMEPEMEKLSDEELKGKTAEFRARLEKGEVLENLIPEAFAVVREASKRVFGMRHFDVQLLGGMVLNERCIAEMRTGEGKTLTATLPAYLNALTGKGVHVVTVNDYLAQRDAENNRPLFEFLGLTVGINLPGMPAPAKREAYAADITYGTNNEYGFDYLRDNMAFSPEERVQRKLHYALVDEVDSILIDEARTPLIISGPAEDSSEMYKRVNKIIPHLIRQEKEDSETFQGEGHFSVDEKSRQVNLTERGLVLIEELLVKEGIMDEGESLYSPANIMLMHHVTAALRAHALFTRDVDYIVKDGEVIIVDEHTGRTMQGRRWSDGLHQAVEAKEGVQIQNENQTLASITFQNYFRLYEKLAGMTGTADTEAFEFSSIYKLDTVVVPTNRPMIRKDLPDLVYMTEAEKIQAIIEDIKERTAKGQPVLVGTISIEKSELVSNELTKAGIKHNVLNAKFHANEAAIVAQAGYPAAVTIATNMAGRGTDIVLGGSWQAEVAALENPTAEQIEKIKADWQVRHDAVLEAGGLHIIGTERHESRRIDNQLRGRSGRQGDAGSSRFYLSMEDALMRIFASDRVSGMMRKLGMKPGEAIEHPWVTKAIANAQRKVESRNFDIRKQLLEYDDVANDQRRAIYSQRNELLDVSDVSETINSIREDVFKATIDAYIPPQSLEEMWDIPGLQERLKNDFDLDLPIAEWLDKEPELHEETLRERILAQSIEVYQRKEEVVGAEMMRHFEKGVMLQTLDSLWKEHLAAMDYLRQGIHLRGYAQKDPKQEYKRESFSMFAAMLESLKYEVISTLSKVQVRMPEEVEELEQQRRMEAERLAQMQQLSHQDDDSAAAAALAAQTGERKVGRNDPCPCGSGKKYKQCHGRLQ

| Structure (SMILES) | Percent Effect [1] | Percent Effect [2] | Percent Effect [3] | Percent Effect [4] | Percent Effect (Trypanosoma cruzi) | Percent Effect [5] | Percent Effect [6] | Percent Effect (Homo sapiens) | Percent Effect [7] | Percent Effect [8] | Percent Effect [9] |
| --- | --- | --- | --- | --- | --- | --- | --- | --- | --- | --- | --- |
| Cc1cnn(CC2CN(CC(=O)Nc3sccc3C#N)CCO2)c1 (stereo not given) | -4.12% | 7.89% | 0.0642% | 13% | 0.564% | 5.75% | 3.17% | 18.2% | 4.41% | 7.32% | -1.67% |
| CCOc1ncccc1NC(=O)N1CCc2ccccc2C1 | -2.4% | -5.41% | -19.1% | 3.06% | -2.14% | 7.95% | 0% | -3.53% | -1.98% | -1.22% | 9.66% |
| c1coc(-c2noc(CN3CC(n4cccn4)C3)n2)c1 | -5.48% | 7.79% | 3% | -4.91% | 0.49% | 1.05% | 2.18% | 19.4% | 3.81% | 9.41% | -11.1% |
| O=C(CC1CCCC1)N1CCCC(c2n[nH]c3nccnc23)C1 (stereo not given) | -2.49% | 6.76% | 20.4% | 3.58% | -2.17% | 7.66% | 11.2% | 13.3% | 3.23% | 16.9% | -9.36% |
| CCc1n[nH]c(C2CN(C(=O)c3cnc(C)s3)CCO2)n1 (stereo not given) | -5.53% | 12.7% | -5.15% | 12.5% | 5% | -1.9% | -3.03% | -0.688% | 3.45% | 8.86% | -5.66% |
| CCn1cc2c(n1)CN(Cc1ccncc1)CC2COCC1CC1 (stereo not given) | -3.54% | 10.7% | 12.3% | 6.03% | -1.97% | -0.699% | 10.7% | 4.31% | 6.38% | 11.5% | -6.9% |
| Cc1cnn(C2CCCN(C(=O)c3cccc(Cn4ccnc4)c3)C2)c1 (stereo not given) | -1.7% | 13.9% | -5.85% | -7.26% | 2.36% | -4.09% | 17.3% | 25.8% | 1.04% | 10.1% | -30.4% |
| Cc1cncc(C(=O)N2CCC(Cn3cc(-c4ccsc4)nn3)CC2)c1 | -2.48% | 2.7% | 0.205% | 2.1% | -3.86% | -0.476% | 11.6% | 7.16% | 1.59% | 9.76% | -1.22% |
| O=C(NCCN1CCNCC1)c1c(O)c2ccccc2[nH]c1=O | 1.56% | 12% | 11% | -7.32% | -9.23% | -14.3% | 20.1% | 26.5% | 0% | 5.13% | -9.61% |
| O=C(Cn1cc(I)cn1)N1CCCC1 | 0.0934% | -1.33% | -2.19% | 10.5% | 2.55% | -2.64% | 7.02% | 20.5% | 5.29% | 5.13% | -2.75% |
| CCc1nnc2n1CCN(C(=O)c1ccc3[nH]cnc3c1)C2 | -7.1% | 12.5% | -11.5% | 41.5% | 6.9% | 3.97% | 10.2% | 0.294% | 3.16% | 15.4% | -13.2% |
| Cc1ccc(C)c(OC2CCN(C(=O)c3ccc(C)[nH]c3=O)CC2)c1 | -3.58% | 15.8% | -5.18% | 6.14% | 8.84% | 1.53% | 10.9% | 11.6% | 5.39% | 12.2% | -11.4% |
| COc1ccnc(N2CCN(C(=O)Cc3ccc(C)s3)CC2)n1 | -2.28% | -2.6% | 5.06% | 8.15% | 2.84% | -0.632% | 13.8% | -7.95% | 9.52% | 25.9% | -9.7% |
| Cn1ccnc1CN1CCN(c2ccc(C#N)cn2)CC1 | -0.525% | -67.6% | 39.5% | 9.32% | 0.464% | 1.29% | 6.64% | 7.75% | 6.93% | 15.8% | -4.02% |
| Cc1ccn(-c2ccc(C(=O)N3CCCC(n4ccnc4)C3)cc2)n1 (stereo not given) | 1.74% | -2.53% | 4.22% | -1.83% | 1.6% | 2.66% | -2.21% | 1.73% | 4.43% | -3.8% | -1.63% |
| CCN1CCOC(CNCc2ccccn2)C1 (stereo not given) | -1.35% | 0% | -15.7% | 4.04% | 7.19% | 1.8% | -3.64% | -4.24% | 8.37% | 16.1% | -1.88% |
| O=C(Cn1ccc2ccc(Br)cc21)NC[C@@H]1CCCN2CCCC[C@H]12 | -9.26% | -4% | 0.939% | -2.99% | -5.5% | -12.8% | 2.03% | 7.57% | 0% | -56.4% | -8.03% |
| CN(C)C(=O)CS(=O)(=O)Cc1cc(Cl)c2c(c1)OCO2 | -3.08% | 18.4% | -1.27% | 2.86% | -0.654% | 3.96% | 5.16% | -13.9% | 6.4% | 23.5% | -7.39% |
| Cc1ccn(-c2ccc(C(=O)N3CCCC(C(N)=O)C3)cc2)n1 (stereo not given) | -6.07% | 10.1% | -10.5% | 3.7% | -5% | -1.9% | 5.16% | 28.1% | 0.493% | 8.86% | -4.17% |
| Cc1ccc(NC2CCN(C(=O)Cc3cccc(F)c3)CC2)nn1 | -1.31% | 21.6% | -15.1% | 7.97% | 7.83% | -12% | 6.67% | 6.31% | 9.36% | 28.4% | -10.9% |
